The values below come from PubChem BioAssay AID493034 (The Scripps Research Institute Molecular Screening Center, 2011).

About 2,200 (92%) of roughly 2,400 compounds were called active. The set was probably picked from earlier hits. Some of the results follow. Unmarked numbers belong to inactive results.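 Rule for the calls: active = mean inhibition over triplicate runs exceeds the cutoff derived for the earlier primary screen (cut at about 25% in these data); inactive = the rest.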

For the assay, the target named is Platelet-activating factor acetylhydrolase IB subunit alpha2 (Homo sapiens) (UniProt P68402). Nature of the assay: PAFAH1B2 inhibitors, confirmation, biochemical, fluorescence polarization, FP-rhodamine probe, triplicate (AID 493034).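 Note: 0% = enzyme with DMSO and 100% = wells lacking PAFAH1B2 protein; inhibitors lower polarization by leaving the probe unbound.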 The conditions noted are these: recombinant PAFAH1B2, FP-rhodamine probe fluorescence polarization; at 3.39 µM; active compounds read high.
Platelet-activating factor acetylhydrolase IB subunit alpha2 (Homo sapiens), sequence (P68402 whole entry, looked up): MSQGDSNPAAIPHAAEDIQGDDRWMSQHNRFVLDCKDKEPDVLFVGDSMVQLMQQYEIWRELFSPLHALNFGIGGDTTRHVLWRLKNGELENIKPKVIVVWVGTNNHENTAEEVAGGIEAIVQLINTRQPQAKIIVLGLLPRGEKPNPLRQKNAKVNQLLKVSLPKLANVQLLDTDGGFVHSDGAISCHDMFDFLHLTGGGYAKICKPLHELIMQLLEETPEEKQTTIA
A word on the inhibition: it is how much of the control response was suppressed. With `Cc1ccc(-n2cccc2/C=C2\C(=N)N3N=C(c4ccco4)SC3=NC2=O)cc1`, the inhibition is 38.1% (active).

Turning to `O=C(NCCc1ccc(Cl)cc1)c1ccc(=O)[nH]c1`, the inhibition was 19.5%.

As for `Cc1ccc(S(=O)(=O)N2[C@@H](c3ccc(Cl)cc3)C(C(=O)O)=CC[C@H]2c2ccc(C(C)C)cc2)cc1`, the inhibition is 95.9% (active).

Regarding `O=C(CCCN1C(=O)/C(=C\c2ccccc2)SC1=S)Nc1ccc(O)cc1C(=O)O`, the inhibition is 61.7% (active).

For `Cc1ccc(S(=O)(=O)n2oc(=O)c(C3CCCCC3)c2N)cc1`, the inhibition was 23.5%.

As to `CCCCCCCCCCS(=O)(=O)N/N=C/c1ccc([N+](=O)[O-])cc1`, the inhibition is 20.3%.

Take `CC1CCN(S(=O)(=O)c2ccc(N=NC3=C(O)CC(C)(C)CC3=O)cc2)CC1`: the inhibition was 49.4% (active).

Consider `CS(=O)(=O)C1=NSC2=NC(=O)/C(=C\c3cccn3-c3ccc(Cl)cc3)C(=N)N21`, for which the inhibition is 55.9% (active).

`O=C(O)CN1C(=O)C2C3CC(C2C1=O)C1C(c2ccc(Cl)cc2)c2sc(=O)[nH]c2SC31` (stereo not drawn): the inhibition was 37.1% (active).

Consider `O=C(O)c1ccccc1C(=O)NCCc1c(C(=O)O)[nH]c2ccc(Cl)cc12`, for which the inhibition was 26% (active).

Take `CC(NCc1ccc(OCc2ccc(Cl)cc2)cc1)C(O)c1ccccc1` (stereo not drawn): the inhibition was 68.7% (active).

Turning to `CCC(C)CCCCCCCCCCC(=O)O` (stereo not drawn), the inhibition was 16.6%.

In the case of `O=C(NCC(c1ccco1)N1CCCCC1)c1ccc(COc2ccc(Cl)cc2)cc1` (stereo not drawn), the inhibition is 20%.

For the molecule `O=C(CNS(=O)(=O)c1ccccc1)NCC(=O)OCc1ccc(Br)cc1`, the inhibition was 23.9%.

For the molecule `O=C1OC[C@H]2CCCN2C(=O)[C@@H](CC(=O)N(CCO)Cc2ccccc2)C/C=C\C[C@@H]1Cc1ccc(F)cc1`, the inhibition was 27.5% (active).

For the molecule `COc1ccc(S(=O)(=O)Nc2ccc3c(c2)C(=O)N([C@H](C)CO)C[C@H](C)[C@@H](CN(C)S(=O)(=O)c2ccccc2)O3)cc1`, the inhibition is 22.7%.

With `COc1ccc(NC(=O)N(C)C[C@H]2Oc3c(NC(=O)Nc4ccc(C(F)(F)F)cc4)cccc3C(=O)N([C@H](C)CO)C[C@@H]2C)cc1`, the inhibition was 28.7% (active).

As to `CC(CCc1ccccc1)NC(=O)COC(=O)C12CC3CC(CC(Br)(C3)C1)C2` (stereo not drawn), the inhibition is 38.2% (active).

With `Cc1noc(C)c1COc1ccccc1C(=O)NC(C)c1ccc(Cl)cc1` (stereo not drawn), the inhibition was 15.7%.

On to `CC(NC(=O)c1ccc([N+](=O)[O-])o1)C12CC3CC(CC(C3)C1)C2` (stereo not drawn), for which the inhibition is 18%.

As for `OC(c1ccccc1)(c1ccc(F)cc1)C(c1ccccc1)N1CCOCC1` (stereo not drawn), the inhibition is 21.9%.

With `CCc1ccc([C@@H]2CC=C(C(=O)O)[C@H](c3ccc(C(C)(C)C)cc3)N2S(=O)(=O)c2ccc(C)cc2)cc1`, the inhibition was 97.5% (active).

Take `O=C(O)CCCN1C(=O)C2C3CC(C2C1=O)C1C(c2ccccc2)c2sc(=O)[nH]c2SC31` (stereo not drawn): the inhibition is 74% (active).

In the case of `Oc1ccc(C23CC4CC(CC(C4)C2)C3)cc1O`, the inhibition was 33.2% (active).

For `CCc1ccc2[nH]c(O)c(N=NC3=NC(=O)CS3)c2c1`, the inhibition was 22.3%.

As to `CC(Sc1ccc(Cl)cc1)C(=O)Nc1ccc(S(=O)(=O)N2CCOCC2)cc1` (stereo not drawn), the inhibition is 20%.

Consider `CCOC(=O)C1CCCN(C(=O)Cc2c(C(=O)O)[nH]c3ccccc23)C1` (stereo not drawn), for which the inhibition is 28.4% (active).

As to `CCOC(=O)Cc1csc(NC(=O)CSc2nc(-c3ccccc3)c(C#N)c(=O)[nH]2)n1`, the inhibition was 63.6% (active).

On to `S=c1[nH]cnc2sc(-c3ccccc3)cc12`, for which the inhibition was 37.9% (active).

As to `Cc1ccc(S(=O)(=O)N2[C@@H](c3ccc(Br)cc3)C(C(=O)O)=CC[C@H]2c2ccc(Cl)c(Cl)c2)cc1`, the inhibition was 85.2% (active).

On to `Cc1cc(C(C)(C)C)cc(S(=O)(=O)Nc2cccc(C(=O)O)c2)c1C`, for which the inhibition was 23.3%.

Regarding `N#Cc1c(NC(=O)C2CC=CCC2C(=O)O)sc2c1CCCCCC2` (stereo not drawn), the inhibition is 41.1% (active).

For the molecule `O=C1NC(c2cccs2)C(C(=O)c2ccccc2)C(O)(C(F)(F)F)N1` (stereo not drawn), the inhibition is 11.5%.

Turning to `COc1cc(/C=C2\SC(=S)N(CC(=O)O)C2=O)ccc1OS(=O)(=O)c1ccc(C)cc1`, the inhibition is 38.1% (active).

As for `NNC(=S)NC1CCCCCCCCCCC1`, the inhibition was 47.2% (active).

With `Cc1cc(NC(=S)N(Cc2ccc(Br)cc2)Cc2ccc(C(=O)O)cc2)ccc1Cl`, the inhibition is 1.23%.

Turning to `CC(C(=O)O)N1C(=O)C2C3CC(C2C1=O)C1C(c2ccccc2)c2sc(=O)[nH]c2SC31` (stereo not drawn), the inhibition is 43.1% (active).

Turning to `CCN(CC)S(=O)(=O)c1ccc(C(=O)NNC(=O)C2CCN(S(=O)(=O)c3ccc(Cl)cc3)CC2)cc1`, the inhibition is 37.9% (active).

With `O=C(NCc1n[nH]c(=S)n1-c1ccc(Br)cc1)c1ccc(S(=O)(=O)N2CCCCC2)cc1`, the inhibition is 23.9%.

In the case of `COc1oc(C(=O)NC2CCCCC2)c(-c2ccc(Cl)cc2)c1S(=O)(=O)c1ccccc1`, the inhibition is 11.3%.

With `O=C1N(c2ccccc2)C(c2ccccc2)C12CCCCC2` (stereo not drawn), the inhibition was 24%.

Turning to `Cc1ccc(S(=O)(=O)N2[C@@H](c3ccc(C(C)(C)C)cc3)C(C(=O)O)=CC[C@H]2c2ccc(Cl)c(Cl)c2)cc1`, the inhibition is 58.5% (active).

On to `Cc1ccc(-c2csc(N)n2)cc1`, for which the inhibition is 63.1% (active).

As for `O=C(NNC(=S)NC(=O)C12CC3CC(CC(C3)C1)C2)c1ccncc1`, the inhibition was 38.2% (active).

As for `O=c1[nH]c(CSc2nc3ccccc3s2)nc2ccccc12`, the inhibition is 16.8%.

As to `O=S(=O)(Oc1ccccc1N1CCCCC1)c1ccccc1`, the inhibition was 14.5%.

With `CNC(=S)N(Cc1ccc(OC)cc1)C1CC(=O)N(c2ccc(Cl)cc2)C1=O` (stereo not drawn), the inhibition is 23.9%.

With `CC(C)CC(C(=O)O)N1C(=O)C2C3CC(C2C1=O)C1C(c2ccccc2)c2sc(=O)[nH]c2SC31` (stereo not drawn), the inhibition was 39.3% (active).

Regarding `COc1ccc2[nH]c(C(=O)NCCN3CCOCC3)cc2c1`, the inhibition is 6.21%.

For `Cc1ccc(-c2csc(NCCn3c(C)nc4cc(C(F)(F)F)ccc43)n2)cc1`, the inhibition is 23.5%.

Consider `O=C(O)CN1C(=O)/C(=C\c2cccc(OCc3ccc(Cl)cc3)c2)SC1=S`, for which the inhibition is 68.2% (active).

In the case of `O=C(COc1ccc(Cl)cc1)NC1=NN(c2ccccc2)C(=O)C1`, the inhibition is 67.5% (active).

On to `CN(C)c1ccsc1C(=O)NNS(=O)(=O)c1ccc(Cl)cc1`, for which the inhibition was 17.9%.

With `O=C(O)CC1c2ccccc2CCN1S(=O)(=O)c1ccc(F)cc1` (stereo not drawn), the inhibition was 19.8%.

With `OC(c1ccc(F)cc1)(C1CCCCC1)C(CN1CCOCC1)c1ccccc1` (stereo not drawn), the inhibition was 23.5%.

As to `Cc1ccccc1C(=O)c1cccn1CC(=O)NCc1ccc(Cl)cc1`, the inhibition is 23.1%.

In the case of `O=C(O)c1[nH]c2ccc(Cl)cc2c1CCN1C(=O)c2ccccc2C1=O`, the inhibition was 79.2% (active).

In the case of `CCn1c(SCC(=O)N(C)C)nc2cc(S(=O)(=O)N3CCOCC3)ccc21`, the inhibition is 4.4%.

In the case of `CCC(=O)Nc1cc(C)c(NC(=O)C23CC4CC(CC(C4)C2)C3)cn1`, the inhibition is 22.1%.

As for `O=C(O)c1ccn2c(C(=O)c3ccccc3)c(-c3ccccc3)cc2c1`, the inhibition was 27.1% (active).

As to `CCOC(=O)c1sc(N(Cc2ccccc2)C(=O)COC(=O)c2ccccc2O)nc1C`, the inhibition is 1.5%.

`CN(CC(=O)Nc1ccc(C#N)cc1)Cc1ccc(Cl)cc1`: the inhibition is 19.9%.

On to `Cc1ccc(S(=O)(=O)n2cc(CO)c3ccccc32)cc1`, for which the inhibition is 40% (active).

For the molecule `COc1cc(/C=C(\CCC(=O)O)c2nc3ccccc3s2)ccc1OCC(=O)Nc1c(Cl)cccc1Cl`, the inhibition is 57.7% (active).

Take `CN(CCc1ccccn1)C(=S)NC(=O)c1ccco1`: the inhibition is 3.54%.

In the case of `CC(C)(C)[C@H]1COC(=O)[C@@H](Cc2ccc(F)cc2)C/C=C\C[C@@H](CC(=O)N[C@H](CO)Cc2ccccc2)C(=O)N1`, the inhibition was 62.1% (active).

Take `O=C(O)c1ccc(CSCc2ccccc2Cl)o1`: the inhibition was 14.4%.

On to `COC(=O)c1sccc1NC(=O)CC1C(=O)NCCN1C(=O)Nc1ccc(OCc2ccccc2)cc1` (stereo not drawn), for which the inhibition was 52.2% (active).

Turning to `O=C(COC(=O)C12CC3CC(CC(Br)(C3)C1)C2)Nc1c(F)cccc1F`, the inhibition is 35.8% (active).

For the molecule `Cc1ccc(COc2ccc(/C=N/O)cc2)cc1`, the inhibition is 22.1%.

Consider `CC(Oc1ccc2c(-c3ccccc3)cc(=O)oc2c1)C(=O)NC(Cc1c[nH]c2ccccc12)C(=O)O` (stereo not drawn), for which the inhibition is 59% (active).

In the case of `O=[N+]([O-])c1ccc(S(=O)(=O)NNC(=S)NCCc2ccccc2)cc1`, the inhibition is 38.5% (active).

Regarding `Cc1ccc(C)c(NC(=S)NCCSc2ccc(Cl)cc2)c1`, the inhibition is 23.1%.

Regarding `COc1ccc(NC(=O)Nc2cccc3c2O[C@H](CN(C)C(=O)Nc2ccc(C(F)(F)F)cc2)[C@@H](C)CN([C@H](C)CO)C3=O)cc1`, the inhibition was 56.9% (active).

As to `CCN(c1ccccc1)S(=O)(=O)c1cc(C(=O)O)ccc1C`, the inhibition was 45.1% (active).

With `ONC(=Nc1ccc(Cl)cc1)c1ccccc1`, the inhibition is 23.1%.

Take `O=C1C(=O)N2C(=C1C(=O)N1CCCCCC1)c1ccccc1CC21CCCC1`: the inhibition is 32.8% (active).

With `Cn1cnc2cc(NCc3ccc(Cl)cc3)ccc21`, the inhibition was 35.2% (active).

As to `CC1CCN(S(=O)(=O)c2ccc(NC(=O)CN3CCCCCC3)cc2)CC1`, the inhibition was 20.4%.

With `CSCCC(NS(=O)(=O)c1ccc(Cl)cc1)C(=O)OCc1cccc(Cl)c1` (stereo not drawn), the inhibition was 23.1%.

With `O=[N+]([O-])c1cc(-c2csc(NCCc3nc4cc(C(F)(F)F)ccc4n3CCCO)n2)ccc1Cl`, the inhibition is 14.9%.

Regarding `CNc1nc(NCCOC23CC4CC(CC(C4)C2)C3)nc(OCC(F)(F)F)n1`, the inhibition was 22.2%.

`O=C(CCN1C(=O)/C(=C/c2ccccc2)SC1=S)N[C@@H](CO)Cc1ccccc1`: the inhibition is 66.8% (active).

Regarding `CC1CCN(S(=O)(=O)c2ccc(NC(=O)CSc3nnnn3C)cc2)CC1`, the inhibition is 33.1% (active).

Consider `O=C(O)c1ccn2c(C(=O)c3ccc(Cl)cc3)c(-c3ccccc3)cc2c1`, for which the inhibition is 62.6% (active).

For `O=C(O)C1=CC[C@@H](c2ccc(Cl)cc2)N(S(=O)(=O)c2ccc(Cl)cc2)[C@H]1c1ccc(Br)cc1`, the inhibition is 86.3% (active).

Consider `Clc1ccc(OCCSCc2nc3ccccc3[nH]2)cc1`, for which the inhibition was 22.6%.

For the molecule `O=c1[nH]c2c(s1)C(c1ccco1)C1C3CCC(C3)C1S2` (stereo not drawn), the inhibition was 51.9% (active).
